Assay outcomes as filed in PubChem.
CD11b adhes inh: inhibitors of human CD11b/CD18 binding to fibrinogen. P05107+P11215. 93,000 tested, 0.54% active. K562 CD11b/CD18 adhesion to fibrinogen, ATPlite luminescence; Mn2+ added to activate the integrin. inhibition, % at 10 µM;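 active means primary inhibition of 50% or more at 10 µM, then 40% or more on retest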
CYP2C19 inhib: inhibitors of human CYP2C19 | 96,000 tested, 21% active | inhibition, % at 5 µM | P33261 | CYP2C19 Supersomes, luciferin-H EGE luminescence, 30 min | AID 778;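 active means CYP2C19 inhibition above a set limit at 5 µM in the primary screen, cut at about 50% in these data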
CYP2C9 inhib: human CYP2C9 inhibition. inhibition, % at 5 µM. CYP2C9 Supersomes, luciferin-H conversion, luminescence. 96,000 tested, 20% active. P11712. AID 777;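 active means blocking of liver enzyme CYP2C9 beyond about 50% at 5 µM, limit read from the data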
Target sequence (P11712 whole entry, looked up): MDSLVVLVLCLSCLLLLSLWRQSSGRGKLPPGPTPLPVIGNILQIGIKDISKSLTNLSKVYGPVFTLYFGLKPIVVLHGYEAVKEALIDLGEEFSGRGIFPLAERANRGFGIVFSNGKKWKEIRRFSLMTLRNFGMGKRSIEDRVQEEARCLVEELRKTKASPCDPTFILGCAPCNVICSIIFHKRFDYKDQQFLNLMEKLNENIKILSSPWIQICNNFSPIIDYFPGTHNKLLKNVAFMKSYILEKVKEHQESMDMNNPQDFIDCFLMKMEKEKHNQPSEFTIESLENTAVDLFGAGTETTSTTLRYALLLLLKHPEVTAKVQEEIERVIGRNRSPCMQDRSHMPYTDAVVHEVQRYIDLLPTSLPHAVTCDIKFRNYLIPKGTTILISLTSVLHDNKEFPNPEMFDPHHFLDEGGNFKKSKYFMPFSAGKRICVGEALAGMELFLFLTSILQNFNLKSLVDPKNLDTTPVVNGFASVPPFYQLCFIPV
CYP2C9 activ: CYP2C9 (human) activation | recombinant CYP2C9, luciferin-H conversion, luminescence; stronger effect = higher value; factor 1 = untreated enzyme, 0 = blocked | AID 1024 | 96,000 tested, 1.4% active | activation factor at 5 µM | P11712;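 active means activation factor of 2 or more for CYP2C9 at a 5 µM dose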
CYP2C19 activ: increases human CYP2C19 enzyme activity; P33261; recombinant CYP2C19, luciferin-H EGE luminescence; stronger effect = higher value; 0 = fully inhibited enzyme, 1 = untreated enzyme; activation factor at 5 µM; 96,000 tested, under 10 active;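 active means activation factor of at least 2 at 5 µM in the primary screen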
Mac1 fbg enh: enhancers of human CD11b/CD18 binding to fibrinogen; P05107+P11215; K562 CD11b/CD18 adhesion to fibrinogen, ATPlite luminescence; activation, % at 10 µM; 93,000 tested, 0.07% active; AID 1499;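 active means 10 µM primary screen giving 50% or more activity, confirmed by 40% or more on retest at that dose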
Hits are given with their value; . = inactive; / = not tested or not shown. Compounds with a hit are over-represented: about 28% of the library has one in this group of screens.

SMILES	CD11b adhes inh	CYP2C19 inhib	CYP2C9 inhib	CYP2C9 activ	CYP2C19 activ	Mac1 fbg enh
O=C(Cc1n[nH]c(=O)[nH]c1=O)N/N=C/c1ccccc1O	.	.	.	.	.	.
CCn1c(NN)nc2sc3c(c2c1=O)CCC3	.	75	79	.	.	.
Cc1ccc(CSCC(=O)NCc2cccnc2)cc1	.	/	/	/	/	.
COc1ccc(CC(=O)Nc2ccc(/C(C)=N/NC(=O)c3cccc([N+](=O)[O-])c3)cc2)cc1	.	.	.	.	.	.
CCOC(=O)N1CCC2(CC1)C(C#N)=C(N)Oc1n[nH]c(C)c12	.	50	.	.	.	.
O=C(COc1ccc2ccccc2c1)NC1=NCCS1	.	64.8	.	.	.	.
Cc1ccc(C(=O)Nc2ccccc2N2CCN(C(=O)C(C)C)CC2)cc1C	.	76	89	.	.	.
CC1CN(c2oc(-c3ccco3)nc2S(=O)(=O)c2ccccc2)CC(C)O1 (stereo unspecified)	.	.	.	.	.	.
COc1ccccc1N1CCN(C(=O)c2cnn3cccnc23)CC1	.	.	.	.	.	.
OCCN1CCN(c2ncnc3ccc(Br)cc23)CC1	.	.	.	.	.	.
O=C(Nc1ccccc1O)c1ccccc1O	69	.	63	.	.	.
CCC1S/C(=N\S(=O)(=O)c2cccs2)N(C2CCCCC2)C1=O (stereo unspecified)	.	78.7	56.7	.	.	.
COc1ccc(NC(=O)CN2CCN(C3c4ccccc4-c4ccccc43)CC2)cc1	.	58.7	94.7	.	.	.
CC/C(O)=C(\C#N)c1nnc2n1CCCCC2	/	.	.	.	.	/
COCc1cc(C)nc(SCC(=O)Nc2ccc(C)c(C)c2)c1C#N	/	.	.	.	.	/
O=C(N1CCOCC1)N1CCN(c2ccccc2F)CC1	.	.	.	.	.	.
Cc1nn(C)c(C)c1NC(=O)c1ccc(S(=O)(=O)N(C)C)cc1	.	.	.	.	.	.
COC(=O)c1c(NC(=O)C2COc3ccccc3O2)sc2c1CCN(Cc1ccccc1)C2 (stereo unspecified)	.	/	/	/	/	.
Cc1ccc(-c2ccc(/C=C3\C(=O)ON=C3c3ccccc3)o2)c([N+](=O)[O-])c1	/	.	100.4	.	.	/
CSCCC(NC(C)=O)C(=O)Oc1ccc2c3c(c(=O)oc2c1)CCCC3 (stereo unspecified)	.	.	.	2.8	.	.
O=S(=O)(c1ccc(F)c(Cl)c1)N1CCCC1	.	54.5	.	.	.	.
CCCNC(=O)CSc1nnc(-c2ccccc2Br)n1-c1cccc(C(F)(F)F)c1	.	/	/	/	/	.
Cc1cc(C)c(C#N)c(Sc2nnnn2-c2ccccc2)n1	.	57	.	.	.	.
S=C(NCc1cccnc1)Nc1ccc(Cl)cc1	/	.	.	.	.	/
COc1cccc(-c2cc(C(=O)N3CCN(c4ncccn4)CC3)c3ccccc3n2)c1	.	73	96	.	.	.
SMILES	CD11b adhes inh	CYP2C19 inhib	CYP2C9 inhib	CYP2C9 activ	CYP2C19 activ	Mac1 fbg enh
CCOc1ccccc1N1CCN(C(=O)C(Sc2ccccc2)c2ccccc2)CC1 (stereo unspecified)	.	51	.	.	.	.
CC1CCCC(C)N1C(=O)CSc1nnnn1-c1cccc2c1CCCC2 (stereo unspecified)	/	.	.	.	.	/
CC1CN(c2nc3ccccn3c(=O)c2/C=C(\C#N)S(=O)(=O)c2ccccc2)CC(C)O1 (stereo unspecified)	.	85	84	.	.	.
O=C(Nc1ccc(S(=O)(=O)N2CCCCC2)cc1)c1ccc(CN2CCc3ccccc3C2)cc1	/	.	68.0	.	.	/
COc1ccc(C2C(C(C)=O)=C(O)C(=O)N2CCc2c[nH]c3ccccc23)cc1OC (stereo unspecified)	.	.	88.9	.	.	.
O=C(NCc1cccnc1)c1ccc(CS(=O)(=O)Cc2ccc(Cl)cc2)o1	.	100.3	65.3	.	.	.
COc1ccccc1-c1nnc(SCC(=O)NCc2c(C)c(Cl)cc(C(C)C)c2O)o1	.	.	.	3	.	.
COc1ccc2c(c1OC)C(=O)OC2Nc1ncccc1C (stereo unspecified)	/	.	.	.	.	/
CCCCN(CCCC)S(=O)(=O)c1ccc(C(=O)Nc2nnc(CSC)o2)cc1	.	.	.	.	.	.
COc1cccc2cc(C(=O)N3CCN(c4ccccn4)CC3)c(=O)oc12	.	.	.	.	.	.
C/C(=N\NC(=O)c1c(Cl)c(C)nn1C)c1ccc(NC(=O)COc2ccc(Cl)cc2C)cc1	/	.	66	.	.	/
Cc1ccsc1C(=O)OCc1nc2ccccc2c(=O)[nH]1	.	72	87	.	.	.
